Hit rate of the full screen: of about 52,000 compounds, about 4,300 (8.3%) were called active. The full list was thinned out, with actives kept by preference. Values without a mark were called inactive. No stated cut-off is given here; in the data, active means survival mostly below about 52% (no sharp cut-off); inactive means mostly above about 56%.

The test system of the test is DeltatarO mutant. Briefly: growth inhibition of S. aureus wild type versus tarO mutant, primary screen, teichoic acid synthesis inhibitors, RN4220, OD600 (AID 463173). The following applies: OD600, 18 h, hits give low values, screened at 18.75 µg/mL (by protocol).
For `CCOc1ccc(-n2ccn3c(CC(C)CC(=O)O)nnc3c2=O)cc1` (stereo not given), the survival is 182%.
Turning to `Cc1ccc(C(=O)Nc2nc3n(n2)C(c2ccccc2)C=C(c2ccccc2)N3)cc1` (stereo not given), the survival was 57%.
Consider `Cc1cc(Cl)ccc1OCC(=O)N1CCC(c2nc3ccccc3s2)CC1`, for which the survival is 21% (active).
In the case of `Cc1cc(-c2ccccc2)n2nc(N)nc2n1`, the survival was 99%.
The result for `CC(=O)N1CCc2c(sc(NC(=O)CSc3ccc(F)cc3)c2-c2nc3ccccc3s2)C1` reads 108%.
The result for `COc1cc(Cl)c(C)cc1NS(=O)(=O)c1c(C)nc2sccn2c1=O` reads 64% (active); that for `COC(=O)CN1C(C(=O)c2ccccc2)=C(OC(=O)c2ccc(F)cc2)c2ccccc2S1(=O)=O`, 56%.
Turning to `CCOC(=O)c1ccc(NC(=O)C2CC(=O)NC(=Nc3ccc(C)c(C)c3)S2)cc1` (stereo not given), the survival was 47% (active).
As to `COc1cccc(-c2ccc3c(N)c(C(=O)Nc4ccc(Cl)cc4F)sc3n2)c1`, the survival was 59%.
Consider `CCN(CC)C(=O)C1CCN(c2nnc(C)c3c(C)n(-c4ccc(Cl)cc4)nc23)CC1`, for which the survival was 95%.
The result for `CCNC(=O)c1c(NC(=O)COc2ccc(F)cc2)sc2c1CCCC2` reads 59%.
Next, `CCOC(=O)c1cnc2c(ccc3ccccc32)c1Nc1cccc(OC)c1`: 29% (active); `CCOc1ccccc1N(C)C(=O)c1c2c(nc3ccccc13)C(=O)N(C1CCCCC1)C2`: 92%; `CCCCNC(=O)Cn1ncc2c(C)n(Cc3cccc(Cl)c3)c(C)c2c1=O`: 93%.
Next, `Cn1nnnc1SCC(=O)N1CCCc2ccccc21`: 81%; `O=S(=O)(Nc1nc2n(n1)C(c1ccc(F)cc1)C=C(c1ccccc1)N2)c1ccccc1` (stereo not given): 73%.
For `O=S(=O)(NCCc1nnc2ccc(SCc3ccccc3Cl)nn12)c1ccccc1`, the survival is 68% (active).
Regarding `COc1cccc(N2CCN(c3nc4ccc(C(=O)c5ccccc5)cc4n4c(C)nnc34)CC2)c1`, the survival was 102%.
`CC1CCCCN1c1c(S(=O)(=O)c2ccc(Cl)cc2)cnc2ccccc12` (stereo not given): the survival was 102%.
Regarding `O=C(CCSCc1cccc(Cl)c1)NCCc1ccc(Cl)cc1`, the survival was 76%.
As to `Cc1ccc(CN2c3ccccc3-c3nc(SCC(=O)NCCc4ccccc4)ncc3S2(=O)=O)cc1`, the survival was 55%.
As to `Cc1ccc(CN(C(=O)COc2ccc(C)c(C)c2)C2CCS(=O)(=O)C2)o1` (stereo not given), the survival was 92%.
Next, `CCOc1ccc(-c2cc3c(=O)n(CC(=O)NCc4ccccc4)ccn3n2)cc1`: 83%.
In the case of `CCCCOc1cccc(C(=O)Nc2cccc3ccc(C)nc23)c1`, the survival is 75%.
The result for `O=C1C2C(C(=O)N1CCO)C1C=CC2C12CC2` (stereo not given) reads 100%.

The record behind these values is PubChem BioAssay AID463173 (ICCB-Longwood Screening Facility, Harvard Medical School, 2010).
